Test results from PubChem BioAssay.
Measured potencies and affinities stand elsewhere. The source made the active and inactive calls. Unless noted, the rule behind the calls is not given here.

Each compound was assayed against Calcium-dependent protein kinase 1 (Plasmodium falciparum (isolate 3D7)) (UniProt P62344) (assay: PfCDPK1 kinase inhibitors, biochemical, TCAMS library (AID 1159585; cut-off not given, nearly all actives have IC50 up to about 0.98 µM;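 note: inhibitors leave more ATP so luminescence rises with inhibition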)). Details: recombinant PfCDPK1, Kinase-Glo ATP depletion luminescence.
Calcium-dependent protein kinase 1 (Plasmodium falciparum (isolate 3D7)), sequence (P62344 whole entry, looked up): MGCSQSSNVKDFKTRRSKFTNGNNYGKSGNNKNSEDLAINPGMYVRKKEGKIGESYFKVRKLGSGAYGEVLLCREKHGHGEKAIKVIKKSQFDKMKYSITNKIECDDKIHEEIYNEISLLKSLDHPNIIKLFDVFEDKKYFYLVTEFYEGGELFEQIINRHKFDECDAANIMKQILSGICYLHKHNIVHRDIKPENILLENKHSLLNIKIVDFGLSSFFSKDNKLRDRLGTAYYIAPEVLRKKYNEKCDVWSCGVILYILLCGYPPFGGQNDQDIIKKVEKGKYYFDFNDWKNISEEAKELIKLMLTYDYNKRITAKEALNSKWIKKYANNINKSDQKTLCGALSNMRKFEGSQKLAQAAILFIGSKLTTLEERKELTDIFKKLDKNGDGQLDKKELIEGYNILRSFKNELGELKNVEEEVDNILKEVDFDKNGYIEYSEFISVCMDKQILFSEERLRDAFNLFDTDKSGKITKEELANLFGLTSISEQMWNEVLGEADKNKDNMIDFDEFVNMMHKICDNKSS

outcome, inactive:
Cc1cccc2[nH]c(-c3ccc(-c4cccc(CN5CCC(CO)CC5)c4)s3)nc12
O=C(Nc1cccc(-c2nn3ccccc3c2-c2ccnc(Nc3cccc(N4CCCC4=O)c3)n2)c1)c1cc(F)ccc1F
COc1ccc(NC(=O)Nc2nc(-c3ccc(Cl)c(C)c3)cs2)cc1N1CCN(C)CC1
COc1c(C(=O)NC2CCN(Cc3ccccc3)C2)cnc2ccccc12 (stereo not given)
COc1ccc(Cl)cc1NC(=O)Nc1ccc2c(c1)CCN(C1CCC1)CC2
OCCNc1nc(Nc2ccccc2)nc2ccccc12
COc1ccc2c(Nc3ccc(N4CCN(C)CC4)cc3)cc(C)nc2c1
O=C(N[C@H]1CCN(Cc2ccc(OCCCN3CCCCC3)cc2)C1)c1cc(Cl)cc(Cl)c1
COc1ccc(CNCCc2cccs2)cc1-c1ccc(OC)c(S(=O)(=O)NCCN2CCCC2)c1
COc1ccc(-c2ccc(NC(=O)c3cccc(C#N)c3)cc2)cc1CN1CCC(O)CC1
NCc1cccc(-c2cccc(CNC3CCN(Cc4ccccc4)CC3)c2)c1
CCc1nc2ccc(C(=O)OC)nc2n1Cc1ccc2oc(-c3ccccc3N)c(Br)c2c1
CO/C(=C\C=C\c1cc2cc(Cl)c(Cl)cc2[nH]1)C(=O)NCCN1CCCCC1
CCCCCCNC(=O)C1Cc2c([nH]c3ccc(Br)cc23)C2(CCN(Cc3ccccc3)CC2)N1 (stereo not given)
O=c1[nH]c(NCCCCCN2CCC(c3c[nH]c4ccccc34)CC2)ncc1Cc1ccc(Cl)c(Cl)c1
CCn1c2ccccc2c2cc(C=NNc3cc(C)nc4ccccc34)ccc21
O=c1cc(NCCCN(Cc2cc3c(Cl)cc(Cl)cc3[nH]2)Cc2cc3c(Cl)cc(Cl)cc3[nH]2)[nH]c2ccccc12
CCc1cc(NC2CCN(C)CC2)nc(Nc2cccc(OC)c2)n1
CCCCOc1cc(CNCCCCCCNCc2cc(OCCCC)cc3ccccc23)c2ccccc2c1
O=C(O)c1ccc2nc(-c3ccccn3)c(-c3ccccn3)nc2c1
Cc1cccc2[nH]c(-c3ccc(-c4ccc(NC(=O)C5CCN(C)CC5)cc4)cc3)nc12
CCCc1cc(N2CCC(c3ccccc3)(N3CCCCC3)CC2)nc(Nc2ccc(OC)cc2)n1
c1cncc(-c2cc(N3CCc4ccccc4C3)nc(-c3ccncc3)n2)c1
CN(C)C(CNC(=O)c1cc(-c2ccncc2)c(-c2ccc(NC(=O)Nc3ccccc3)cc2)o1)c1ccccc1 (stereo not given)
CN1CCCN(Cc2ccc(-c3cccc(NC(=O)c4ccc(Cl)cc4)c3)cc2)CC1
CN1CCN(CCCN(Cc2cccc(-c3ccc(CNCCc4ccccc4)cc3)c2)C(=O)c2cccs2)CC1
CNC(=O)c1cnc(Nc2ccc(N3CCN(C)CC3)cc2)nc1Nc1ccccc1OC
COc1ccc(NC(=O)/C=C/c2ccccc2Cl)cc1OCCN1CCC(c2nc3ccccc3[nH]2)CC1
COc1ccc2nccc(NCC3(O)CCC(NCc4ccc5c(n4)NC(=O)CS5)CC3)c2n1 (stereo not given)
c1ccn2c(-c3ncnc(NCc4ccc5c(c4)CCO5)n3)cnc2c1
CCCCCCCCOc1c(OCC)cc(Cc2cnc(N)nc2N)cc1OCC
Cc1ccc(NC(=O)NC2CCN(c3ccnc4cc(Cl)ccc34)CC2)cc1
Nc1c(C(=O)NCCCCN2CCN(c3nsc4ccccc34)CC2)sc2ccccc12
COc1ccc(NC(=O)Nc2ccc(C)c(-c3ccc(C(=O)Nc4ccncc4)cc3)c2)cc1
Cc1cccc2[nH]c(-c3cccc(-c4ccc(CN5CCCC5CN)cc4)c3)nc12 (stereo not given)
COc1cccc(CN2CCCC(COC(c3ccc(F)cc3)c3ccc(F)cc3)C2)c1O (stereo not given)
COc1cc(Cc2cnc(N)nc2N)ccc1OCc1ccc(NC(C)=O)cc1
COc1ccc(C=NNc2ccnc3ccccc23)c2ccccc12
Cc1ccc(CNC(=O)[C@H](CC(C)C)Nc2cc(C)nc(NCc3ccccc3C)n2)cc1
O=C(Nc1ccc(Cn2nc(Cl)c(N3CCCNCC3)cc2=O)cc1)Nc1ccc(-c2ccccc2)cc1

The compounds below were run against Plasmodium falciparum protein kinase 6 (PK6, PF3D7_1337100) (UniProt Q8IDW1) (assay: PfPK6 kinase inhibitors, biochemical, TCAMS library (AID 1159586)). Details: recombinant PfPK6, Kinase-Glo ATP depletion luminescence.
Plasmodium falciparum protein kinase 6 (PK6, PF3D7_1337100), sequence (Q8IDW1 1-305): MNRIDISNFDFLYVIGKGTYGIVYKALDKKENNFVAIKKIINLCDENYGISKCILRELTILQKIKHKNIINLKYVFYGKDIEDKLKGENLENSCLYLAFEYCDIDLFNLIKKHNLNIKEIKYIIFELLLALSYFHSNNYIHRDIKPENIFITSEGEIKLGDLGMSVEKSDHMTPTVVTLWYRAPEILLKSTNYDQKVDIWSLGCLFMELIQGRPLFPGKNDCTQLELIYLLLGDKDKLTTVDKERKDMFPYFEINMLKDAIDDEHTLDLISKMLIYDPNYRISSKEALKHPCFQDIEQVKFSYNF

outcome, inactive:
Cc1cccc2[nH]c(-c3ccc(-c4cccc(CN5CCC(CO)CC5)c4)s3)nc12
O=C(Nc1cccc(-c2nn3ccccc3c2-c2ccnc(Nc3cccc(N4CCCC4=O)c3)n2)c1)c1cc(F)ccc1F
COc1ccc(NC(=O)Nc2nc(-c3ccc(Cl)c(C)c3)cs2)cc1N1CCN(C)CC1
COc1c(C(=O)NC2CCN(Cc3ccccc3)C2)cnc2ccccc12 (stereo not given)
COc1ccc(Cl)cc1NC(=O)Nc1ccc2c(c1)CCN(C1CCC1)CC2
OCCNc1nc(Nc2ccccc2)nc2ccccc12
COc1ccc2c(Nc3ccc(N4CCN(C)CC4)cc3)cc(C)nc2c1
O=C(N[C@H]1CCN(Cc2ccc(OCCCN3CCCCC3)cc2)C1)c1cc(Cl)cc(Cl)c1
COc1ccc(CNCCc2cccs2)cc1-c1ccc(OC)c(S(=O)(=O)NCCN2CCCC2)c1
COc1ccc(-c2ccc(NC(=O)c3cccc(C#N)c3)cc2)cc1CN1CCC(O)CC1
NCc1cccc(-c2cccc(CNC3CCN(Cc4ccccc4)CC3)c2)c1
CCc1nc2ccc(C(=O)OC)nc2n1Cc1ccc2oc(-c3ccccc3N)c(Br)c2c1
CO/C(=C\C=C\c1cc2cc(Cl)c(Cl)cc2[nH]1)C(=O)NCCN1CCCCC1
CCCCCCNC(=O)C1Cc2c([nH]c3ccc(Br)cc23)C2(CCN(Cc3ccccc3)CC2)N1 (stereo not given)
O=c1[nH]c(NCCCCCN2CCC(c3c[nH]c4ccccc34)CC2)ncc1Cc1ccc(Cl)c(Cl)c1
CCn1c2ccccc2c2cc(C=NNc3cc(C)nc4ccccc34)ccc21
O=c1cc(NCCCN(Cc2cc3c(Cl)cc(Cl)cc3[nH]2)Cc2cc3c(Cl)cc(Cl)cc3[nH]2)[nH]c2ccccc12
CCc1cc(NC2CCN(C)CC2)nc(Nc2cccc(OC)c2)n1
CCCCOc1cc(CNCCCCCCNCc2cc(OCCCC)cc3ccccc23)c2ccccc2c1
O=C(O)c1ccc2nc(-c3ccccn3)c(-c3ccccn3)nc2c1
Cc1cccc2[nH]c(-c3ccc(-c4ccc(NC(=O)C5CCN(C)CC5)cc4)cc3)nc12
CCCc1cc(N2CCC(c3ccccc3)(N3CCCCC3)CC2)nc(Nc2ccc(OC)cc2)n1
c1cncc(-c2cc(N3CCc4ccccc4C3)nc(-c3ccncc3)n2)c1
CN(C)C(CNC(=O)c1cc(-c2ccncc2)c(-c2ccc(NC(=O)Nc3ccccc3)cc2)o1)c1ccccc1 (stereo not given)
CN1CCCN(Cc2ccc(-c3cccc(NC(=O)c4ccc(Cl)cc4)c3)cc2)CC1
CN1CCN(CCCN(Cc2cccc(-c3ccc(CNCCc4ccccc4)cc3)c2)C(=O)c2cccs2)CC1
CNC(=O)c1cnc(Nc2ccc(N3CCN(C)CC3)cc2)nc1Nc1ccccc1OC
COc1ccc(NC(=O)/C=C/c2ccccc2Cl)cc1OCCN1CCC(c2nc3ccccc3[nH]2)CC1
COc1ccc2nccc(NCC3(O)CCC(NCc4ccc5c(n4)NC(=O)CS5)CC3)c2n1 (stereo not given)
c1ccn2c(-c3ncnc(NCc4ccc5c(c4)CCO5)n3)cnc2c1
CCCCCCCCOc1c(OCC)cc(Cc2cnc(N)nc2N)cc1OCC
Cc1ccc(NC(=O)NC2CCN(c3ccnc4cc(Cl)ccc34)CC2)cc1
Nc1c(C(=O)NCCCCN2CCN(c3nsc4ccccc34)CC2)sc2ccccc12
COc1ccc(NC(=O)Nc2ccc(C)c(-c3ccc(C(=O)Nc4ccncc4)cc3)c2)cc1
Cc1cccc2[nH]c(-c3cccc(-c4ccc(CN5CCCC5CN)cc4)c3)nc12 (stereo not given)
COc1cccc(CN2CCCC(COC(c3ccc(F)cc3)c3ccc(F)cc3)C2)c1O (stereo not given)
COc1cc(Cc2cnc(N)nc2N)ccc1OCc1ccc(NC(C)=O)cc1
COc1ccc(C=NNc2ccnc3ccccc23)c2ccccc12
Cc1ccc(CNC(=O)[C@H](CC(C)C)Nc2cc(C)nc(NCc3ccccc3C)n2)cc1
O=C(Nc1ccc(Cn2nc(Cl)c(N3CCCNCC3)cc2=O)cc1)Nc1ccc(-c2ccccc2)cc1
